The entries come from a sample that favours hits as a whole.
AmpC inh detg: qHTS Inhibitors of AmpC Beta-Lactamase (assay with detergent); P00811; Potency, µM (titrated, usually from 114 µM), usual class: inhibitors; AmpC hydrolysis of nitrocefin, absorbance 480 nm, 0.01% Triton; 370,000 compounds, 0.041% hits; also: nearly all actives have a fitted effect of over 25% in size
Target sequence (P00811 whole entry, looked up): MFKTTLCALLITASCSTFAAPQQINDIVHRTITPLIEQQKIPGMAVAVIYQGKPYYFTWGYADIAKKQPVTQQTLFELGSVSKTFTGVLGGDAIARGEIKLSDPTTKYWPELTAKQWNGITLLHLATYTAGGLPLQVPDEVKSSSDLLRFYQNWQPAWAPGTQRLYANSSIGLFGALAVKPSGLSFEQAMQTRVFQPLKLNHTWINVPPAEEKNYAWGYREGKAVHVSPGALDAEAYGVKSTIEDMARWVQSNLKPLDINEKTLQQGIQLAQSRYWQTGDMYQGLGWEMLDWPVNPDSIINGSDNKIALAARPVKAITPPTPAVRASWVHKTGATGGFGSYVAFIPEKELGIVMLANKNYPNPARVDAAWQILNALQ
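AmpC (5.3 nM in the dispensed reagent) in 20 mM phosphate pH 7.0 with 0.01% (detergent screen) or 0.0001% Triton X-100 was preincubated with compounds for 15 min at room temperature. Nitrocefin was then added from an 800 uM solution, and hydrolysis was followed at 480 nm.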
AmpC inh no detg: qHTS Inhibitors of AmpC Beta-Lactamase (assay without detergent); P00811; AmpC nitrocefin hydrolysis, absorbance 480 nm, 0.0001% Triton; Potency, µM (series often up to 57.1 µM), usual class: inhibitors; 330,000 compounds, 0.52% hits; also: nearly all actives have a fitted effect of over 20% in size
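20 mM phosphate pH 7.0 + 0.01% (detergent screen) or 0.0001% Triton X-100; 5.3 nM AmpC reagent; cpd preinc 15 min RT; nitrocefin (800 uM stock) to start; A480 q20 s × 4 min; Activity was normalised to no-enzyme and no-compound control wells.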
NS1 function inh: qHTS Assay for Inhibitors of Influenza NS1 Protein Function; Potency, µM (series often up to 46.1 µM); 270,000 compounds, 0.4% hits; AID 2326, 2010; calls by dose curve; also: actives are rising curves; nearly all actives have a fitted effect of over 50% in size
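S. cerevisiae expressing influenza A NS1, grown in glucose, washed, then diluted 1:100 into pH 6.0 -URA galactose medium with 23 nl compound. Growth recovery read as OD600; NS1-free strain serves as control.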
CHX counter: Cycloheximide Counterscreen for Small Molecule Inhibitors of Shiga Toxin; max response, %; cell reporter, cycloheximide protein synthesis inhibition counterscreen; 300,000 compounds, 12% hits; in the data active = max response mostly above about 13%, no sharp cut-off; inactive = mostly below about 14%; also: read at 38.3 µM for the half of the compounds with a filed dose
Shiga inhibitor: A qHTS for Small Molecule Inhibitors of Shiga Toxin. AID 2315, 2010. 290,000 compounds, 9.2% hits. inhibition, % at 38.7 µM. Vero cells, Shiga toxin protein synthesis inhibition reporter; in the data active = inhibition mostly above about 28%, no sharp cut-off; inactive = mostly below about 43%
Numbers stand for hits; . = inactive; ? = inconclusive; / = no result shown; + = active, no number; [ ] = remark or other dose. Unless noted, calls follow the shape of the dose curve; as a rule, active = well fitted curve in the direction sought with a large enough effect; inconclusive = small, poorly fitted or top-dose-only effect, or another doubt; inactive = no such curve, though single readings can be large; an effect the other way counts as inactive or inconclusive.

SMILES	AmpC inh detg	AmpC inh no detg	NS1 function inh	CHX counter	Shiga inhibitor
CCCC(C)c1nnc(NC(=O)C2CCCO2)s1 (stereo not drawn)	.	.	.	40	35
Cc1ccc(N=Cc2cc3c(cc2O)OC(N)=C(C#N)C3c2ccccc2)cc1 (stereo not drawn)	.	20µM	.	.	.
O=C(CSc1nnc2ccccn12)NNC(=O)c1cccc([N+](=O)[O-])c1	.	.	/	/	/
COc1ccc([N+](=O)[O-])cc1NS(=O)(=O)c1cc(C(=O)N2CCN(C)CC2)ccc1OC	.	.	/	/	/
CN(CC(=O)NCCc1ccccc1)S(=O)(=O)c1cccs1	?	.	.	.	.
COc1cc(/C=C(\C#N)C(=O)NCC2CCCO2)ccc1OC(C)C (stereo not drawn)	.	.	.	73	.
CCOc1cc(-c2nc3c(c(CC)nn3-c3ccccc3)c3cc(OC)c(OC)cc23)ccc1O	.	/	/	/	/
COc1ccc(C2=NC3(CCCCCC3)N(CC(=O)Nc3ccc(C)c(C)c3)C2=O)cc1	.	/	/	/	/
O=C(Nc1nc(-c2cccs2)cs1)c1cccc(S(=O)(=O)N2CCCCCC2)c1	.	.	?	21	99
CC(OC(=O)Cn1cnc2c1c(=O)n(C)c(=O)n2C)C(=O)NC(C)c1ccc(Cl)cc1Cl (stereo not drawn)	.	.	/	/	/
COC(=O)C1(CCSC)NC(c2ccco2)C2C(=O)N(C)C(=O)C21 (stereo not drawn)	?	.	.	.	.
COc1ccc(-c2csc(N(Cc3ccco3)C(=O)c3cccs3)n2)cc1	.	.	.	21.8	56.6
CCOC(=O)c1ccc(CN(Cc2ccc(F)cc2)S(=O)(=O)c2ccc(F)c(C(=O)Nc3ccc(Cl)cc3F)c2)cc1	.	/	/	/	/
O=C(c1ccc(O)cc1)c1ccc(O)cc1O	.	.	.	.	.
CCC1(CC)NC(=O)N(CC(=O)OCC(=O)Nc2cc(OC)ccc2OC)C1=O	.	.	/	/	/
Cc1nn(-c2cccc(Cl)c2)c(Cl)c1/C=N/NC(=O)c1cccnc1	.	.	.	17	.
Cc1nc2ccc(NC(=S)NC(C)C)cc2nc1C	?	.	.	20.4	.
COc1cccc(/C=N/Nc2nccnc2Cl)c1O	.	.	.	13	.
COc1cccc2c1OCC(C(=O)OCc1cccnc1)=C2	.	.	.	14.8	.
Cc1ccsc1/C=N/NC(=O)c1ccc(Cn2cc(Br)cn2)o1	?	.	.	.	.
O=C(N/N=C/c1c(O)n(CCC2=CCCCC2)c(=S)[nH]c1=O)c1ccccc1	?	.	?	35	38
CCc1nnc(NC(=O)c2nc(SCc3ccc(F)cc3)ncc2Cl)s1	.	/	/	/	/
O=C(Cn1nnc(-c2ccccc2Cl)n1)Nc1ccc(Br)cc1	.	/	/	/	/
COc1cc(C2Nc3cc(Cl)c(S(N)(=O)=O)cc3S(=O)(=O)N2)ccc1OCc1ccccc1 (stereo not drawn)	.	.	.	54.8	128.1
O=C(CSc1ccsc1[N+](=O)[O-])NCCc1ccccc1	.	.	.	.	.
SMILES	AmpC inh detg	AmpC inh no detg	NS1 function inh	CHX counter	Shiga inhibitor
O=C(O)C(Cc1ccccc1)Cc1ccccc1	/	/	.	/	/
Cc1ccc(NC(=O)C/C(N)=N/OC(=O)Nc2cccc(C)c2)cc1	.	.	/	/	/
CCCCN(Cc1cc2ccccc2[nH]c1=O)C(=O)c1ccccn1	.	.	.	.	.
Cc1c(C(=O)Nc2nccs2)oc2ccc(F)cc12	.	.	/	/	/
CC1CCc2nc(NC(=O)c3ccc(N4C(=O)CCC4=O)cc3)sc2C1 (stereo not drawn)	.	.	.	13	35
COc1ccc(Nc2nccc(NCCO)n2)cc1	/	/	/	41.2	71.8
CCCc1c(C)[nH]c2ccc(C(=O)O)cc2c1=S	40µM	.	.	.	.
O=c1c2ccccc2ncn1CCCOc1ccccc1[N+](=O)[O-]	.	.	.	25.6	82.5
Cc1cccc(NC(=O)N2CCCc3ccccc32)c1C	?	.	.	36.0	.
COc1ccc(CN(C)CC(=O)Nc2ccccc2C(=O)NC2CC2)cc1	?	.	/	/	/
COc1ccc(C(=O)N2CCCc3ccccc32)cc1	.	.	.	.	.
CC1=C(C#N)C(/C=N/OCc2ccc(F)cc2Cl)CC(=O)N1 (stereo not drawn)	?	.	/	.	.
Cn1c(SCC(=O)Nc2cccnc2Cl)nnc1-c1ccco1	/	.	/	/	/
COc1cccc(NC(=O)c2ccccc2-c2nc(-c3ccc(Cl)cc3)no2)c1	.	.	.	59.1	62.4
CCCN(CCC)S(=O)(=O)c1ccc(N2CCCCS2(=O)=O)cc1	.	/	/	/	/
CC1CCCCN1C(=O)c1cc2c(=O)n3ccccc3nc2s1 (stereo not drawn)	.	.	.	.	52
Cc1ncsc1CCC(=O)N1CCCC(C(=O)c2cccc(Cl)c2)C1 (stereo not drawn)	.	.	.	.	.
CC(=O)c1cccc(NC(=O)/C=C/c2ccc([N+](=O)[O-])s2)c1	.	.	/	33	96
Cc1cc2n(n1)SC(Nc1cccc3ccccc13)N2 (stereo not drawn)	.	.	.	27.4	51.8
Cc1nc(NCCc2ccccc2)sc1C(=O)O	.	.	.	.	40.5
O=[N+]([O-])c1ccc(F)cc1OCc1nc(-c2cccs2)no1	.	.	/	41.3	95.1
O=C(NC(=S)Nc1ccc2c(c1)C(=O)c1ccccc1C2=O)c1ccc(F)cc1	?	.	.	72	103
c1cncc(CNc2ccc3c(c2)OCO3)c1	.	.	.	.	.
CCn1cc2nc(SCc3cccc(C(F)(F)F)c3)n(Cc3ccc(OC)cc3)c(=O)c2n1	.	/	/	/	/
Cc1ccc(Nc2nc3ccccc3c(=O)[nH]2)cc1C	.	.	/	37	36
SMILES	AmpC inh detg	AmpC inh no detg	NS1 function inh	CHX counter	Shiga inhibitor
Cc1c(Cc2ccccc2)c(=O)oc2cc(O)cc(O)c12	.	.	.	.	.
Cc1ccc(NC(=S)Nc2cc(C)on2)cc1	.	.	.	48	67
CCc1cccc(NC(=O)c2ccc3c(c2)N(Cc2cccc(Cl)c2)C(=O)c2ccccc2S3=O)c1 (stereo not drawn)	.	/	/	/	/
Cc1cc2ccccc2n2c(SCC(=O)Nc3cccc(C(F)(F)F)c3)nnc12	.	/	/	/	/
Cc1ccc(Nc2nc(-c3ccc(F)cc3)cs2)nc1	.	.	.	53	77
Cc1ccc(NC(=O)Nc2c(C)n(C)n(-c3ccccc3)c2=O)c(Cl)c1	.	/	/	/	/
O=C(COC(=O)c1cccs1)NC1CCCCC1	?	.	.	43	94
FC(F)Oc1ccc(NC(=S)NC23CC4CC(CC(C4)C2)C3)cc1	.	.	.	25	59
CC(=O)Nc1cccc(-c2csc(Nc3ccc(Cl)cn3)n2)c1	.	.	.	46.2	146.5
Cc1ccc(-n2nnnc2-c2nc3ccccc3s2)cc1	.	.	.	15.5	50.9
COC(=O)C1(Cc2cc(-c3cccnc3)no2)CCN(C(=O)OC(C)(C)C)CC1	.	.	.	10.0	.
Cc1ccc([C@@H]2[C@@H]3C(=O)N(C)C(=O)[C@@H]3[C@]3(C)C(=O)N(Cc4ccc(-c5ccccc5)cc4)CC(=O)N23)o1	.	.	.	.	.
O=C(Cc1ccccc1)N/N=C/c1ccc([N+](=O)[O-])s1	.	.	.	.	111

Screening data: PubChem, National Center for Advancing Translational Sciences (NCATS)
